# Data as given in PubChem BioAssay AID720648 (The Scripps Research Institute Molecular Screening Center, 2013).
# “And” between values parts separate entries of the source, which are not always exact repeats. Equal values may be shown once. In all, about 370,000 compounds went through this assay and about 3,100 (0.84%) were called active.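 The calls were made as follows: active = inhibition above the mean of compounds lying between control limits plus 3 SD, set per campaign (cut at about 8.5% in these data); inactive = the rest.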 This excerpt belongs to a sample that is enriched for actives. Some compounds were tested as several samples or in several runs, with calls that do not always agree.
# Target: Disintegrin and metalloproteinase domain-containing protein 17 (Homo sapiens) (UniProt P78536)
# Experiment: ADAM17 inhibitors, primary screen, biochemical, QFRET (AID 720648);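 also: 0% = DMSO-only wells as the low control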
# Details: recombinant ADAM17, EDANS/DABCYL FRET peptide cleavage; at 6.95 µM; stronger effect = higher value
# Disintegrin and metalloproteinase domain-containing protein 17 (Homo sapiens), sequence (P78536 215-824 limits assumed): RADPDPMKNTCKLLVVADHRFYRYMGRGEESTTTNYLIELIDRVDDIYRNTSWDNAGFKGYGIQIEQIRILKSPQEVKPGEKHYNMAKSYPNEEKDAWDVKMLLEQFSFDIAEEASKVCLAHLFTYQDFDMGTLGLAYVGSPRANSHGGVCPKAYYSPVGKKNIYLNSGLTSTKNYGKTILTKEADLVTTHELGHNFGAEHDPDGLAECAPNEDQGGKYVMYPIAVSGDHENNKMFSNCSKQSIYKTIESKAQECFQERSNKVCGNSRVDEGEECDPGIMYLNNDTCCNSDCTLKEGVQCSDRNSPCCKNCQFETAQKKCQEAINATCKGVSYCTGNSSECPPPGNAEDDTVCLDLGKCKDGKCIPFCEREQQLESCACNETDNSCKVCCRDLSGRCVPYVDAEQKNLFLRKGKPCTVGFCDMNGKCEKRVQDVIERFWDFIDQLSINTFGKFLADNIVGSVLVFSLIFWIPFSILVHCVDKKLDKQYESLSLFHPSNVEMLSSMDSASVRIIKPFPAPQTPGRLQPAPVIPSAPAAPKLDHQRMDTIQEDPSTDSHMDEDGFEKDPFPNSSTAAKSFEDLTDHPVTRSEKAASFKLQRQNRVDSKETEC
row,SMILES,inhibition
1,COc1cccc(NC(=O)C2C(c3ccccc3)C2(Cl)Cl)c1 (stereo not drawn),9.55% (active)
2,COc1ccc(C(=O)OCCN2CCN(C3CN(Cc4cn(Cc5ccccc5F)nn4)S(=O)(=O)C3)CC2)cc1OC (stereo not drawn),-4.52% (inactive)
3,Cc1onc(C(=O)NN)c1-c1csc(COc2ccccc2)n1,9% (active)
4,O=C1CCC2(CCC(c3ccc(Cl)cc3)CC2)N1CCO (stereo not drawn),1.61% (inactive)
5,CCCCOCCCNC(=O)C[C@H]1C[C@@]2(C(=O)OC)C(=C[C@H](COCc3ccccc3)O[C@@H]2C)N(Cc2cccc3ccccc23)C1=O,6.38% (inactive)
6,CC(=O)Nc1nc2ncccn2c1-c1ccc(C(F)(F)F)cc1,-266% (inactive)
7,CC1Cc2ccccc2N1S(=O)(=O)c1cccc(C(=O)OCC(=O)N2CCOCC2)c1 (stereo not drawn),-5.91% (inactive)
8,CCOC(=O)[C@]12CCCC3=C1N(CCC3)C(=O)[C@@H](CC(=O)NCc1cccs1)C2,0.06% (inactive)
9,COc1ccc(N2CCN(CCNS(=O)(=O)c3ccc(Cl)s3)CC2)cc1,-0.88% (inactive)
10,COc1ccc(C(=O)C2CCCN(C(=O)c3ccc(OC)o3)C2)c(C)c1 (stereo not drawn),-0.93% (inactive)
11,c1coc(CCNc2ncnc3ccc(-c4ccc5c(c4)OCO5)cc23)c1,-61.9% (inactive)
12,Cc1cc(C)c(C#N)c(SCc2ccc3c(c2)OCO3)n1,-0.68% (inactive)
13,COCCNC(=O)C(c1ccc(C)o1)N(Cc1ccccc1)C(=O)Cn1nnc2ccccc21 (stereo not drawn),9.14% (active)
14,CCOc1ccc(Oc2c(Cl)cnn(-c3ccc(C)cc3)c2=O)cc1,-4.44% (inactive)
15,CN(C(=O)c1cccc(NC(=O)Cc2cccc(NC(=O)C3CCCN(C(=O)C4CC4)C3)c2)c1)C1CCC1 (stereo not drawn),-2.72% (inactive)
16,Cc1ccc(C(=O)Nc2ccc(C)c(S(=O)(=O)N(C)C)c2)s1,9.87% (active)
17,O=C(NN1C(=O)C2C3C=CC(O3)C2C1=O)c1ccccc1 (stereo not drawn),0.75% (inactive)
18,C#CCNC(=O)C[C@H]1C[C@@]2(C(=O)OC)C(=C[C@H](C(C)C)O[C@@H]2C2CC2)N(Cc2ccco2)C1=O,-2.14% (inactive)
19,CN(C)S(=O)(=O)c1cccc(C(=O)N/N=C\c2ccco2)c1,1.33% (inactive)
20,C=CCN1C(=O)[C@H](CC(=O)NCCCN2CCCC2=O)[C@@]2(C(=O)OCC)CCCC=C12,-6.27% (inactive)
21,COc1ccccc1CCNC(=O)C1CCN(c2nc(C)cc(C)n2)CC1,-1.54% (inactive)

row,SMILES,inhibition
1,O=C(OC12CCCN(C1)/C(=C/c1ccccc1)C2)c1ccco1 (stereo not drawn),6.28% (inactive)
2,COc1cccc(CNC(C)C(=O)Nc2ccc(S(=O)(=O)N3CCCC3)cc2)c1 (stereo not drawn),-0.82% (inactive)
3,CCOC(=O)N1CCN(C(=O)C[C@@H]2C(=O)N(CCc3ccc(Cl)cc3)C3=CCCC[C@]32C(=O)OCC)CC1,-1.27% (inactive)
4,CCOc1ccc(N2C(=O)CC(N(CCc3ccc(OC)c(OC)c3)C(=S)Nc3ccccc3)C2=O)cc1 (stereo not drawn),9.32% (active) and 1.43% (inactive)
5,O=C(CSc1nc2ccc(Nc3nc(N4CCOCC4)nc(N4CCOCC4)n3)cc2s1)NCc1ccco1,-1.45% (inactive)
6,COc1cccc2c(O)cc(=O)n(C)c12,-4.7% (inactive)
7,CCOC(=O)C(=O)N(Cc1ccccc1)c1ccccc1C(=O)Nc1cc(OC)ccc1OC,4.35% (inactive)
8,C=CCN1C(=O)[C@@H](CC(=O)NCCCCc2ccccc2)[C@]2(C(=O)OCC)CCCCC/C=C/12,3.44% (inactive)
9,CC(C)(C)c1ccc(C(=O)Nc2cc(Cl)c(Br)cc2C(=O)O)cc1,8.45% (inactive)
10,O=C1C(=O)N(Cc2ccc(-c3ccsc3)cc2)c2ccc(OC(F)(F)F)cc21,1.76% (inactive)
11,Cc1ccc(C)c(-n2c(SCC(=O)O)nc3sc4c(c3c2=O)CCCC4)c1,0.43% (inactive)
12,Cc1ccc(NC(=O)CCNS(=O)(=O)c2ccc3c(c2)oc(=O)n3C)cc1C,1.53% (inactive)
13,COc1ccc(CN2C(=O)N3Cc4cc(OC)ccc4C3CS2(=O)=O)cc1 (stereo not drawn),-0.79% (inactive)
14,CC(=O)c1cc(-c2ccc3ccccc3c2)c(=O)n2c1CCC2,-8.84% (inactive)
15,CCSc1nnc(SCC(=O)NNC(=O)c2ccccc2F)s1,-2.03% (inactive)
16,O=C1NC(=O)C(c2ccc(Cl)cc2)N1 (stereo not drawn),35.4% (active)
17,COC(=O)[C@]12C[C@H](CC(=O)N3CCN(C(=O)C4CC4)CC3)C(=O)N(CCC3=CCCCC3)C1=C[C@H](C(C)C)O[C@@H]2C1CC1,-8.05% (inactive)
18,CC(C)Oc1cc(F)ccc1-c1cc(C(=O)Nc2ccc(F)cc2)[nH]n1,2.41% (inactive)
19,Cc1ccc(C)c(NC(=O)CCS(=O)(=O)c2ccccc2)c1,-3.15% (inactive)
20,CCCCNC(=O)C[C@@H]1C(=O)N(CCc2ccc(Cl)cc2)C2=CCCC[C@]21C(=O)OCC,-1.53% (inactive)
21,CC1CC(=O)N(CC(=O)Nc2cccc(Cl)c2)c2ccccc2S1(=O)=O (stereo not drawn),0.03% (inactive)

row,SMILES,inhibition
1,O=[N+]([O-])c1ccc(N2CCN(S(=O)(=O)c3ccc4ccccc4c3)CC2)cc1NCc1ccco1,-3.62% (inactive)
2,COCCCNC(=O)/C(C#N)=C/c1c(N2CCCCCC2)nc2ccccn2c1=O,-451% (inactive)
3,C[C@@H]1COc2cccc(N3CCCC3)c2S(=O)(=O)N1C,-5.16% (inactive)
4,CCCCn1ccnc1C(=O)c1cccc(S(=O)(=O)N2c3ccccc3CC2C)c1 (stereo not drawn),11.1% (active)
5,O=C1[C@H]2[C@@H](c3ccc(Cl)cc3)N3C(=O)N(c4cccc(F)c4)C(=O)[C@@]3(Cc3ccccc3)[C@H]2C(=O)N1C1CCCCC1,-3.52% (inactive)
6,N#C/C(=C/c1ccc(N2CCCCC2)o1)C(=O)NCCc1c[nH]c2ccccc12,15.4% (active)
7,C=CC(COCc1ccccc1)N(CC(=O)OC)S(=O)(=O)c1cc(Br)ccc1OC (stereo not drawn),9.3% (active)
8,Cc1ccc2[nH]cc(CCNC(=O)C3CCCCC3)c2c1,0.5% (inactive)
9,COc1ccc(CCNC(=O)C(=O)NCc2ccccc2C)cc1OC,-2.04% (inactive)
10,COc1ccccc1C(=O)CSc1nnc(-c2ccccn2)n1-c1ccccc1,-0.51% (inactive)
11,CN(C)c1ccc(NC(=S)N(CCc2ccccc2)C2CC(=O)N(c3c(Cl)cccc3Cl)C2=O)cc1 (stereo not drawn),2.09% (inactive)
12,CCOc1ccccc1C1CC(c2cccc(NS(C)(=O)=O)c2)=NN1C(=O)c1ccccc1 (stereo not drawn),12.6% (active)
13,O=C(Nc1cccc(Cl)c1)OC1CC2CC1[C@H]1CCCCN1[C@H]2Cc1ccccc1 (stereo partly drawn),-2.76% (inactive)
14,COc1cccc(NC(=O)CCNS(=O)(=O)c2ccc3c(c2)oc(=O)n3C)c1,-2.66% (inactive)
15,Cc1cc(NC(=O)CSCC(=O)NC(C)c2ccccc2)no1 (stereo not drawn),-2.03% (inactive)
16,COc1ccc(-n2c(COc3ccccc3)nnc2SCC(=O)Nc2ccc3c(c2)OCO3)cc1,4.09% (inactive)
17,C=CCC[C@H](Cc1ccc(F)cc1)C(=O)OC[C@@H](NC(=O)[C@@H](CC=C)CC(=O)N[C@H](CO)Cc1ccccc1)C(C)(C)C,4.84% (inactive)
18,COC(=O)c1ccccc1-n1cc(COC(=O)NCCc2ccccc2)nn1,-7.96% (inactive)
19,COc1ccc(/C=C2\CC3(OC(C)=O)CCCN2C3)cc1 (stereo not drawn),-3.86% (inactive)
20,COC(=O)C1CN(CC(C)C)CCS(=O)(=O)N1Cc1ccc(C)cc1 (stereo not drawn),-8.74% (inactive)
21,COc1ccc(C(N)c2csc(NC(=O)Nc3cccc(C(F)(F)F)c3)n2)cc1 (stereo not drawn),13.7% (active)

row,SMILES,inhibition
1,Cc1nc(CNc2ncnc3ccc(-c4ccc5c(c4)OCO5)cc23)cs1,-54.3% (inactive)
2,Cc1ccc(OCc2nnc(SC/C=C/c3ccccc3)n2Cc2ccco2)cc1,10.7% (active)
3,Nc1[nH]c(/C=C2/CCCCC2n2[nH]c(=O)n(-c3ccccc3)c2=O)c(Cc2ccccc2)[n+]1Cc1ccccc1 (stereo not drawn),-3.48% (inactive)
4,CCOC(=O)[C@@H]1[C@H]2COc3cc(OC)ccc3[C@@H]2N2C(=O)N(c3cccc(C)c3)C(=O)[C@@]12C,-2.53% (inactive)
5,C=CCN(Cc1ccc2c(c1)OCO2)C(C#CC1CC1)C(C)(C)C (stereo not drawn),-5.97% (inactive)
6,Cc1cc(C)nc(NC(=S)N2CCN(c3ccc(C(F)(F)F)cn3)CC2)c1,-0.9% (inactive)
7,COc1cc(C2CC(=O)N3CN(Cc4ccccc4)CSC3=C2C#N)ccc1OCc1ccccc1 (stereo not drawn),10.2% (active)
8,O=C(CSc1nc2ccccc2n1Cc1ccccc1)NNC(=S)Nc1ccccc1,5.43% (inactive)
9,C#CCN(C[C@H]1[C@H](OC(=O)NC2CCCC2)[C@H](OC(=O)NC2CCCC2)C[C@H]2C(=O)N(c3ccccc3)C(=O)[C@@H]12)S(=O)(=O)c1ccc(C)cc1,9.64% (active)
10,COc1ccc(C(CNC(=O)c2cc(S(=O)(=O)Nc3cccc(C)c3)ccc2C)N2CCCC2)cc1 (stereo not drawn),10.3% (active)
11,C=C(C)COc1ccc(-c2n[nH]c(C)c2-c2ccccc2)c(O)c1,10.9% (active)
12,CC(C)CNc1cccc2c1S(=O)(=O)N(Cc1cn(Cc3ccc(Cl)cc3)nn1)Cc1ccccc1O2,-4.11% (inactive)
13,CCCC[C@H](C(=O)N(CC)c1ccccc1)[C@@H](O)c1ccc2ccccc2c1,4.5% (inactive)
14,CCOC(=O)N1CCN(C(=O)C[C@H]2C[C@@]3(C(=O)OC)C(=C[C@H](C(C)(C)C)O[C@@H]3C)N(Cc3ccc(Cl)cc3Cl)C2=O)CC1,2.67% (inactive)
15,COc1ccc(-n2c(SCC(=O)Nc3ccc4c(c3)OCCO4)nnc2-c2ccc(Cl)cc2)cc1,4.24% (inactive)
16,CC(C)CC1C(=O)N(Cc2cn(CC3CCCCC3)nn2)CCS(=O)(=O)N1Cc1ccc(-c2ccc(Cl)cc2)cc1 (stereo not drawn),-0.31% (inactive)
17,COC(=O)[C@H](C(C)C)N(CCc1cn(Cc2ccccc2)nn1)S(=O)(=O)c1ccc(F)cc1Br,-0.43% (inactive)
18,COc1cccc(/C=N/NC(=O)c2cccc([N+](=O)[O-])c2)c1OS(=O)(=O)c1ccc(C)cc1,9.36% (active)
19,Cc1ccc(Cn2cc(CN3[C@@H](CC(C)C)COc4ccc(Cl)cc4S3(=O)=O)nn2)cc1,-0.49% (inactive)
20,CN(C)CC(=O)N[C@@H]1C[C@@H]2O[C@H](CO)CC[C@@H]2O[C@@H]1CCc1ccc(C#Cc2ccccc2)cc1,3.01% (inactive)
